Assay results published in PubChem BioAssay (Tox21).
Records with an inconclusive call do not appear. Calls of active or inactive are those of the source. Unless noted, calls follow the shape of the dose curve; as a rule, active = well fitted curve in the direction sought with a large enough effect in the repeat runs; inconclusive = weak or mixed curves; inactive = no such curve, though single readings can be large; an effect the other way counts as inactive or inconclusive.

Experiments:
[1] = qHTS assay to identify small molecule antagonists of the thyroid receptor (TR) signaling pathway - cell viability counter screen (AID 743064); also: nearly all actives have a fitted effect of over 50% in size; also: potency is read from the fitted curve at half-maximal effect
Summary of the method: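 GH3.TRE-Luc cells, 4 h pre-plating; cpd + T3 1 nM final; 37 °C 23.5 h; CellTiter-Fluor 30 min; fluorescence read.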

[2] = qHTS assay to identify small molecule antagonists of the thyroid receptor (TR) signaling pathway (AID 743065); also: nearly all actives have a fitted effect of over 55% in size; also: potency is read from the fitted curve at half-maximal effect; as to activity, negative = inhibition: series mostly up to about 70 µM
Summary of the method: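 Antagonism measured as loss of luciferase signal in GH3 cells stably carrying a TRE-luciferase reporter, co-treated with compound and T3 (1 nM final) for 23.5 h at 37 C. Viability was read in the same well by CellTiter-Fluor.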

[3] = qHTS assay to identify small molecule antagonists of the estrogen receptor alpha (ER-alpha) signaling pathway using the BG1 cell line (AID 743080; calls by dose curve;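 also: BG1 cells stimulated with 17beta-estradiol alongside compound; nearly all actives have a fitted effect of over 25% in size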; also: potency is read from the fitted curve at half-maximal effect; as to activity change, negative = inhibition: series mostly up to about 70 µM)
Summary of the method: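 BG1-Luc-4E2 cells (endogenous full-length ER-alpha, 4xERE luciferase) hormone-starved 5 days in charcoal-stripped FBS, plated 4,000/well for 24 h, then compound plus 17beta-estradiol for 21.5 h at 37 C; ONE-Glo luminescence read.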

Aromatase (Homo sapiens) = Aromatase (Homo sapiens) (UniProt P11511); test: qHTS assay to identify aromatase inhibitors (AID 743083); also: nearly all actives have a fitted effect of over 55% in size; also: potency is read from the fitted curve at half-maximal effect; as to activity, negative = inhibition: series mostly up to about 70 µM
[4] = target: Estrogen receptor (Homo sapiens) (UniProt P03372); test: qHTS assay to identify small molecule antagonists of the estrogen receptor alpha (ER-alpha) signaling pathway (AID 743069; active = well fitted curve in the direction sought with a large enough effect in the signal ratio in the repeat runs, not every such curve was filed as active; the % refers to the signal ratio)
Summary of the method: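 Compound effects are measured against 17beta-estradiol stimulation in HEK293 cells with a UAS-controlled beta-lactamase reporter for ER-alpha. Exposure lasts 18 hr at 37C; LiveBLAzer B/G FRET substrate follows for 2 hr at room temperature.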

[5] = qHTS assay to identify small molecule antagonists of the estrogen receptor alpha (ER-alpha) signaling pathway - cell viability counter screen (AID 743074; calls by dose curve;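 also: HEK293 cells carrying ER-alpha-UAS-bla reporter stimulated with 17beta-estradiol; nearly all actives have a fitted effect of over 45% in size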)
[6] = target: Estrogen receptor (Homo sapiens) (UniProt P03372); test: qHTS assay to identify small molecule agonists of the estrogen receptor alpha (ER-alpha) signaling pathway (AID 743075; calls by dose curve)
[7] = target: Estrogen receptor (Homo sapiens) (UniProt P03372); test: qHTS assay to identify small molecule agonists of the estrogen receptor alpha (ER-alpha) signaling pathway using the BG1 cell line (AID 743079); also: nearly all actives have a fitted effect of over 20% in size; also: potency is read from the fitted curve at half-maximal effect
[8] = qHTS assay to identify small molecule antagonists of the estrogen receptor alpha (ER-alpha) signaling pathway using the BG1 cell line - cell viability counter screen (AID 743081);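 also: compound given together with 17beta-estradiol as the ER stimulus; series mostly up to about 70 µM; nearly all actives have a fitted effect of over 45% in size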
[9] = tested on: thyroid hormone receptor (rat, GH3 cells); test: qHTS assay to identify small molecule agonists of the thyroid receptor (TR) signaling pathway (AID 743066; calls by dose curve)
% is scaled to controls: 0 for no effect and ±100 for the full control effect.

Sequence of Estrogen receptor (Homo sapiens) (P03372 whole entry, looked up): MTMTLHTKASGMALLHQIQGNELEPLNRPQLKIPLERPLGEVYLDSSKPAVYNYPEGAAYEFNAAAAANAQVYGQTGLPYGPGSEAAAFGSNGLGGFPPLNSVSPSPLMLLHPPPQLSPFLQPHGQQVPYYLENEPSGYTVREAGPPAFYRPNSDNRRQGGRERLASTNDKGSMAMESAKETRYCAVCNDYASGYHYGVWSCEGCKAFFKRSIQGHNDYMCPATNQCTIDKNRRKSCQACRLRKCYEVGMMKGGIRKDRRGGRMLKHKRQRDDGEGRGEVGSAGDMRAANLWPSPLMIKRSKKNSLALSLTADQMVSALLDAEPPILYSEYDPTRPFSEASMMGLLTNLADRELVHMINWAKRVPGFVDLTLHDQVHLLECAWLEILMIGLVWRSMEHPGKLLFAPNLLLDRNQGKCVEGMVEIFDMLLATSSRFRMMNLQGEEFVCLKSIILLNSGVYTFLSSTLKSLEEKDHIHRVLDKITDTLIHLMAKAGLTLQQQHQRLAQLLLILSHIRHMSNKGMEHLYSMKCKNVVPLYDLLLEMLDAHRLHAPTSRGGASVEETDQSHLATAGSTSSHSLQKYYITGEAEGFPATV
Sequence of Aromatase (Homo sapiens) (P11511 whole entry, looked up): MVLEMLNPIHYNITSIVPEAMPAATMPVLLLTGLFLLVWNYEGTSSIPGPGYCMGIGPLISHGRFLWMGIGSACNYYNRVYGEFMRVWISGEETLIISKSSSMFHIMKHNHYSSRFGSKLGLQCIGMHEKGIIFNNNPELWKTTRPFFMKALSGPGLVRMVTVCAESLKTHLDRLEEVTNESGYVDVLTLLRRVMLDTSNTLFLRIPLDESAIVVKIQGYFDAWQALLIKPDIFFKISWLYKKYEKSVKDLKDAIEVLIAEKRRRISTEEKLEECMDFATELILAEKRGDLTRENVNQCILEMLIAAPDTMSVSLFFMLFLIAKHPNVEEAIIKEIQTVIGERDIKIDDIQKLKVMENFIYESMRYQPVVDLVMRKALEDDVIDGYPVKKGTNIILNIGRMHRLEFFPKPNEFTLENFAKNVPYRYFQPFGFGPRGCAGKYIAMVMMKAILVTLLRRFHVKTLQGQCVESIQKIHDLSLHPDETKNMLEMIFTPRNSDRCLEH

Cc1ccc2c(Cl)cc(Cl)c(O)c2n1
active: Potency [1] 1.19 µM | Potency [2] 1.68 µM | Potency [3] 9.44 µM | Potency (Aromatase (Homo sapiens)) 13.3 µM

Cc1ccc2ccccc2c1[N+](=O)[O-]
inactive: Potency [1] | Potency [2] | Potency [4] | outcome [5] | Potency [6] | Potency [7] | Potency [3] | Potency [8]

Clc1cccc(C(c2ccc3nc[nH]c3c2)n2ccnc2)c1 (stereo unspecified)
active: Potency [3] 11.9 µM
inactive: Potency [1] | outcome [9] | Potency [6] | Potency [8]

Nc1ccc(F)cc1F
inactive: Potency [1] | Potency [4] | outcome [5] | Potency [6] | Potency [7] | Potency [3] | Potency [8] | Potency (Aromatase (Homo sapiens))

Cc1cc(C)n(CO)n1
inactive: Potency [1] | Potency [2] | outcome [5] | Potency [6] | Potency [7] | Potency [3] | Potency [8] | Potency (Aromatase (Homo sapiens))

CCOC(C)OCC
inactive: Potency [1] | outcome [5] | Potency [8] | Potency (Aromatase (Homo sapiens))

CCc1ccc(C(=O)C(C)CN2CCCCC2)cc1 (stereo unspecified)
inactive: Potency [1] | outcome [9] | outcome [5] | Potency [8] | Potency (Aromatase (Homo sapiens))

CC(O)CN (stereo unspecified)
inactive: Potency [1] | Potency [4] | outcome [5] | Potency [6] | Potency [7] | Potency [3] | Potency [8] | Potency (Aromatase (Homo sapiens))

C/C(=C\C(C)CC(C)CC(C)C)C1CC(=O)OC1=O (stereo unspecified)
inactive: Potency [1] | outcome [9] | outcome [5] | Potency [6] | Potency [7] | Potency [3] | Potency [8] | Potency (Aromatase (Homo sapiens))

Oc1ccc(CCNCCCCCCNCCc2ccccc2)cc1O
active: Potency [1] 29.8 µM | Potency [2] 26.6 µM
inactive: Potency [4] | Potency [6] | Potency [7] | Potency [3] | Potency (Aromatase (Homo sapiens))

CCOCCn1c(N2CCCN(C)CC2)nc2ccccc21
inactive: Potency [1] | Potency [2] | outcome [9] | Potency [8]

O=P(c1ccccc1)(c1ccccc1)c1ccccc1
inactive: Potency [1] | outcome [9] | outcome [5] | Potency [6] | Potency [7] | Potency [3] | Potency [8] | Potency (Aromatase (Homo sapiens))

C(/C=C/C=C/Nc1ccccc1)=Nc1ccccc1
inactive: Potency [1] | Potency [4] | outcome [5] | Potency [6] | Potency [7] | Potency [3] | Potency [8] | Potency (Aromatase (Homo sapiens))

CCCCCCCCCCCCCCCCCCCl
inactive: activity, negative = inhibition [2] 15% [at 8.44 µM] | activation [9] 7.57% [at 8.08 µM] | activity, negative = inhibition [4] -5.29% [at 6.71 µM] | activity, negative = cytotoxicity [5] -22.2% [at 6.72 µM] | activation [6] -1.63% [at 6.71 µM] | activation [7] -11% [at 8.47 µM] | activity change, negative = inhibition [3] 0.197% [at 8.47 µM] | activity change, negative = cytotoxicity [8] -0.138% [at 8.47 µM] | activity, negative = inhibition (Aromatase (Homo sapiens)) 13.8% [at 8.47 µM]

O=S(=O)(O)c1cc(Cl)c(Cl)cc1Cl
inactive: Potency [1] | Potency [4] | outcome [5] | Potency [6] | Potency [7] | Potency [3] | Potency [8] | Potency (Aromatase (Homo sapiens))

CC1(COc2ccc(CC3SC(=O)NC3=O)cc2)CCCCC1 (stereo unspecified)
inactive: Potency [6] | Potency [3] | Potency [8]
active: Potency [1] 23.7 µM | Potency [2] 11.9 µM

CO[C@@H]1COCC[C@@H]1N[C@@H]1CC[C@@](C(=O)N2CCc3ncc(C(F)(F)F)cc3C2)(C(C)C)C1
inactive: Potency [1] | outcome [5] | Potency [8] | Potency (Aromatase (Homo sapiens))

Cc1ccc(NC(=O)c2ccc(CN3CCN(C)CC3)cc2)cc1Nc1nccc(-c2cccnc2)n1
inactive: outcome [5] | Potency [6] | Potency [7]
active: Potency [1] 21.1 µM | Potency [2] 26.6 µM

O=[N+]([O-])c1ccc(Cl)cc1Cl
inactive: Potency [1] | Potency [2] | outcome [9] | Potency [8] | Potency (Aromatase (Homo sapiens))

CCCCCCCCCC(C)C=O (stereo unspecified)
inactive: Potency [1] | outcome [9] | outcome [5] | Potency [8] | Potency (Aromatase (Homo sapiens))

CCN(CCCCOC(=O)c1ccc(OC)c(OC)c1)C(C)Cc1ccc(OC)cc1 (stereo unspecified)
inactive: Potency [1] | outcome [9] | Potency [4] | outcome [5] | Potency [6] | Potency [7] | Potency [3] | Potency [8] | Potency (Aromatase (Homo sapiens))

O=C(OC1C[C@H]2CC[C@@H](C1)[N+]21CCCC1)C(O)(c1ccccc1)c1ccccc1 (stereo partly specified)
inactive: Potency [1] | Potency [2] | outcome [9] | Potency [8] | Potency (Aromatase (Homo sapiens))

CCCCCCCCNC
inactive: Potency [1] | Potency [2] | outcome [9] | Potency [8] | Potency (Aromatase (Homo sapiens))

CNc1ccccc1
inactive: Potency [2] | outcome [9] | Potency [4] | outcome [5] | Potency [6] | Potency [7] | Potency [3] | Potency [8] | Potency (Aromatase (Homo sapiens))

Nc1ncnc2c1ncn2[C@@H]1O[C@H](CO)[C@@H](O)[C@H]1O
inactive: Potency [1] | Potency [4] | outcome [5] | Potency [6] | Potency [7] | Potency [3] | Potency [8] | Potency (Aromatase (Homo sapiens))

CCCN(C1CCN(C(=O)C2CCNCC2)CC1)[C@@H]1CCc2ccc(OC)cc2C1
inactive: outcome [9] | Potency (Aromatase (Homo sapiens))
active: Potency [1] 68.6 µM | Potency [2] 54.5 µM

O=C(O)c1cccnc1Nc1cccc(C(F)(F)F)c1
inactive: Potency [1] | outcome [9] | outcome [5] | Potency [6] | Potency [7] | Potency [3] | Potency [8] | Potency (Aromatase (Homo sapiens))

CCCCCCCCCCCCCCCCN
inactive: Potency [2] | outcome [9] | Potency [4] | outcome [5] | Potency [6] | Potency [7] | Potency [3] | Potency [8] | Potency (Aromatase (Homo sapiens))

CC(C)CC(C)(C)C
inactive: Potency [2] | outcome [9] | outcome [5] | Potency [6] | Potency [7] | Potency [3] | Potency [8] | Potency (Aromatase (Homo sapiens))

OCCCO
inactive: Potency [2] | outcome [9] | outcome [5] | Potency [6] | Potency [7] | Potency [3] | Potency [8] | Potency (Aromatase (Homo sapiens))

CC1=C(C)C(=O)C(C(CCCCCC(=O)O)c2ccccc2)=C(C)C1=O (stereo unspecified)
inactive: Potency [2] | outcome [9] | Potency [4] | outcome [5] | Potency [6] | Potency [7] | Potency [3] | Potency [8] | Potency (Aromatase (Homo sapiens))

C1=COCCC1
inactive: Potency [2] | outcome [9] | Potency [4] | outcome [5] | Potency [6] | Potency [7] | Potency [3] | Potency [8] | Potency (Aromatase (Homo sapiens))

CC(C)=CCCC(C)C=O (stereo unspecified)
inactive: Potency [2] | outcome [9] | outcome [5] | Potency [6] | Potency [7] | Potency [3] | Potency [8] | Potency (Aromatase (Homo sapiens))

C[C@H]1C[C@H]2[C@@H]3CCC4=CC(=O)C=C[C@]4(C)[C@@]3(F)[C@@H](O)C[C@]2(C)[C@@]1(O)C(=O)COP(=O)(O)O
inactive: Potency [2] | outcome [9] | outcome [5] | Potency [6] | Potency [7] | Potency [8] | Potency (Aromatase (Homo sapiens))

CCC(C)CCCC(C)(C)O (stereo unspecified)
inactive: Potency [2] | outcome [9] | outcome [5] | Potency [8] | Potency (Aromatase (Homo sapiens))

OCCc1ccncc1
inactive: Potency [2] | outcome [9] | outcome [5] | Potency [6] | Potency [7] | Potency [3] | Potency [8]

CCCCCCOC(=O)c1ccccc1
inactive: Potency [2] | outcome [9] | outcome [5] | Potency [6] | Potency [7] | Potency [3] | Potency [8] | Potency (Aromatase (Homo sapiens))

CC[C@H](NC(C)C)[C@H](O)c1ccc(O)c2[nH]c(=O)ccc12
inactive: Potency [2] | outcome [9] | Potency [4] | outcome [5] | Potency [6] | Potency [7] | Potency [3] | Potency [8] | Potency (Aromatase (Homo sapiens))

CC(C)C/C=C(\C=O)c1ccccc1
active: Potency [7] 61.1 µM
inactive: Potency [2] | outcome [9] | outcome [5] | Potency [6] | Potency [3] | Potency [8] | Potency (Aromatase (Homo sapiens))

COc1ccc(/C=C/c2cc(OC)cc(=O)o2)cc1
active: Potency [7] 0.884 µM
inactive: Potency [2] | outcome [9] | Potency [4] | outcome [5] | Potency [6] | Potency [8] | Potency (Aromatase (Homo sapiens))

O=C(O)c1cc(C(=O)O)cc([N+](=O)[O-])c1
inactive: Potency [2] | outcome [9] | outcome [5] | Potency [8] | Potency (Aromatase (Homo sapiens))

OCCOc1cccc(OCCO)c1
inactive: Potency [2] | outcome [9] | outcome [5] | Potency [8] | Potency (Aromatase (Homo sapiens))

CCCOC(C)=O
inactive: Potency [2] | outcome [9] | Potency [4] | outcome [5] | Potency [6] | Potency [7] | Potency [3] | Potency [8] | Potency (Aromatase (Homo sapiens))

OCC(O)c1ccccc1 (stereo unspecified)
inactive: Potency [2] | outcome [9] | outcome [5] | Potency [6] | Potency [7] | Potency [3] | Potency [8] | Potency (Aromatase (Homo sapiens))

CCCCCCCCOCCCN
active: Potency [2] 21.7 µM
inactive: outcome [9] | outcome [5] | Potency [6] | Potency [3] | Potency [8] | Potency (Aromatase (Homo sapiens))

O=C(Nc1ccccc1)c1cc([N+](=O)[O-])ccc1Cl
inactive: outcome [9] | outcome [5] | Potency [6] | Potency [8] | Potency (Aromatase (Homo sapiens))
active: Potency [2] 61.1 µM

CC/C=C\CCO
inactive: Potency [2] | outcome [9] | outcome [5] | Potency [8]

COc1ccc(CN(CCN(C)C)c2ncccn2)cc1
inactive: Potency [2] | outcome [9] | outcome [5] | Potency [8] | Potency (Aromatase (Homo sapiens))
